Screening data (PubChem BioAssay)
In the library only some 19% were active in any assay of this set; here they are far more common.
HT1080-NT tox – kills 2HG-producing HT-1080-NT fibrosarcoma cells; Potency, µM (series often up to 46.1 µM), most hits filed as cytotoxic; AID 686970; HT-1080-NT fibrosarcoma viability, CellTiter-Glo ATP luminescence, 48 h; 1.6% of 360,000 active;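 note: NT is the 2HG producing partner of a matched IDH1 knockdown line; nearly all actives have a fitted effect of over 55% in size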
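Toxicity toward the 2HG-producing NT line was scored as %Activity, normalised to DMSO and no-cell wells, from CellTiter-Glo luminescence after 48 hours' treatment.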
DT40 TDP1 CPT – growth inhibition of DT40 Tdp1-/-;hTDP1 cells with camptothecin (screen for TDP1 inhibitors); chicken DT40 Tdp1-/-;hTDP1 cells + 20 nM CPT, ATP luminescence, 48 h; Potency, µM (highest dose often 46.2 µM), usual class: inhibitors; 12% of 420,000 active; note: nearly all actives have a fitted effect of over 55% in size
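Cell growth measured by CellTiter-Glo luminescence after a minimum 48 h, 37 C compound exposure with 20 nM CPT in Tdp1-knockout DT40 cells stably expressing hTDP1, seeded 400/well; qHTS titration format.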
HT1080 IDH1KD tx – toxicity to HT-1080 IDH1 knockdown cells (counter line). HT-1080 IDH1 knockdown viability, ATP luminescence, 48 h. Potency, µM (titrated, usually from 46.1 µM), usual class: cytotoxic. 2% of 360,000 active
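Luminescent ATP read-out (CellTiter-Glo, 10 min at room temperature) after 48 h compound exposure at 37 °C gave viability of IDH1-knockdown HT-1080 cells. Activity was normalised to DMSO and cell-free wells, then fitted as concentration-response curves.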
TDP1 cell noCPT – qHTS for Inhibitors of human tyrosyl-DNA phosphodiesterase 1 (TDP1): qHTS in cells in absence of CPT; DT40 Tdp1-/- hTDP1 cells, no CPT, ATP luminescence, 48 h; AID 686978, 2013; Potency, µM (titrated, usually from 46.2 µM), usual class: inhibitors; 15% of 420,000 active; note: nearly all actives have a fitted effect of over 55% in size
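Readout: luminescence from CellTiter-Glo after 30 min in the dark at RT. Cells: DT40 Tdp1-/- with stable hTDP1, 400/well. Exposure: compounds alone, ≥48 hr, 37 °C.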
KB-3-1 cytotox – kills parental KB-3-1 adenocarcinoma cells; KB-3-1 viability, CellTiter-Glo ATP luminescence, 72 h; Potency, µM (series often up to 46.1 µM), hits mostly cytotoxic; 1.4% of 400,000 active; note: nearly all actives have a fitted effect of over 60% in size
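Parental KB-3-1 viability, qHTS format: 72 h compound exposure, 37 °C; CellTiter-Glo; media-only wells and DMSO plates as controls; concentration-effect fits on corrected data.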
KB-V1 MDR tox – kills drug-selected multidrug resistant KB-V1 cells; KB-V1 MDR cells viability, CellTiter-Glo, 72 h; Potency, µM (highest dose often 46.1 µM), hits mostly cytotoxic; 3.4% of 400,000 active; AID 1347076; note: nearly all actives have a fitted effect of over 60% in size
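Potencies derive from concentration-effect curves fitted to normalized luminescence (CellTiter-Glo) of KB-V1 cells treated for 72 h at 37 degrees C in phenol-red-free DMEM containing 10% FBS.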
A number is an active result; [ ] = remark or other dose. Calls come from the whole dose curve; as a rule, active = well fitted curve in the direction sought with a large enough effect; inconclusive = small, poorly fitted or top-dose-only effect, or another doubt; inactive = no such curve, though single readings can be large; an effect the other way counts as inactive or inconclusive.

For COc1cccc(-c2cnc(C(O)c3cccc(CN4CCCCC4)c3)[nH]2)c1 (configuration not stated) the results were HT1080-NT tox inactive, DT40 TDP1 CPT inconclusive, HT1080 IDH1KD tx inactive, TDP1 cell noCPT inactive, KB-3-1 cytotox inactive and KB-V1 MDR tox inactive.
For Cc1nc2ccc(NC(=O)Nc3ccnc4cccnc34)cc2o1 the results were DT40 TDP1 CPT inconclusive and TDP1 cell noCPT 21µM.
Screening CCOc1cc(-c2c(C#N)c(N)nc3c2CCCC3C)ccc1O (configuration not stated) returned HT1080-NT tox inconclusive, DT40 TDP1 CPT 9.2µM, HT1080 IDH1KD tx inconclusive, TDP1 cell noCPT inconclusive, KB-3-1 cytotox inconclusive and KB-V1 MDR tox 18.4µM.
Screening CCCCNS(=O)(=O)c1ccc(S(=O)(=O)NCc2ccncc2)cc1 returned HT1080-NT tox inconclusive, DT40 TDP1 CPT 4.1µM, HT1080 IDH1KD tx inactive[9.24 µM], TDP1 cell noCPT 7.3µM, KB-3-1 cytotox inconclusive and KB-V1 MDR tox inactive.
For Cc1ccc(-c2csc(NC(=O)COc3ccc(N(C)S(=O)(=O)c4ccc(C)cc4)cc3)n2)cc1 the results were HT1080-NT tox inactive, DT40 TDP1 CPT 15µM, HT1080 IDH1KD tx inactive, TDP1 cell noCPT 18µM, KB-3-1 cytotox inactive and KB-V1 MDR tox inactive.
`CC12CCC(=O)C=C1CCC1C2C(O)CC2(C)C(c3csc(N)n3)CCC12` (configuration not stated) gave HT1080-NT tox 6.5µM, DT40 TDP1 CPT 3.7µM, HT1080 IDH1KD tx inconclusive, TDP1 cell noCPT 3.3µM, KB-3-1 cytotox inactive and KB-V1 MDR tox inconclusive.
For CCOCCCNc1ccc(N2C(=O)CCCC2=O)cc1[N+](=O)[O-] the results were HT1080-NT tox inactive, DT40 TDP1 CPT inactive, HT1080 IDH1KD tx inactive, TDP1 cell noCPT inactive, KB-3-1 cytotox inactive and KB-V1 MDR tox inactive.
O=C(CCC(=O)OCCOc1ccccc1)OCCOc1ccccc1 was read as HT1080-NT tox inactive, DT40 TDP1 CPT inactive, HT1080 IDH1KD tx inactive, TDP1 cell noCPT inactive, KB-3-1 cytotox inactive and KB-V1 MDR tox inactive.
Screening Cc1cc2c(n1-c1ccc(C(=O)NCCc3ccc(Cl)cc3)cc1)CCCC2 returned DT40 TDP1 CPT inconclusive, TDP1 cell noCPT 25.9µM, KB-3-1 cytotox inactive and KB-V1 MDR tox inactive.
For Cc1nc2cc(-c3cccc(F)c3)nn2c(C)c1CCC(=O)NC(C)c1ccccc1 (configuration not stated) the results were DT40 TDP1 CPT inconclusive, TDP1 cell noCPT inconclusive, KB-3-1 cytotox inactive and KB-V1 MDR tox inactive.
For Cc1ccc(S(=O)(=O)N(C)c2ccc(OCc3cccc(C)c3)cc2)cc1 the results were HT1080-NT tox inactive, DT40 TDP1 CPT inconclusive, HT1080 IDH1KD tx inactive, TDP1 cell noCPT 18µM, KB-3-1 cytotox inactive and KB-V1 MDR tox inactive.
For CCOC(=O)c1cn2nc(Oc3ccc(C)cc3)ccc2n1 the results were HT1080-NT tox inactive, DT40 TDP1 CPT inactive, HT1080 IDH1KD tx inactive, TDP1 cell noCPT inconclusive, KB-3-1 cytotox inactive and KB-V1 MDR tox inactive.
Screening N#Cc1c(Cl)cccc1N1CCSCC1 returned HT1080-NT tox inactive, DT40 TDP1 CPT inactive, HT1080 IDH1KD tx inactive, TDP1 cell noCPT inactive, KB-3-1 cytotox inconclusive and KB-V1 MDR tox 23.1µM.
Screening CCNc1nc2c(c(=O)n(C)c(=O)n2C)n1CC(O)COc1ccccc1 (configuration not stated) returned KB-3-1 cytotox inconclusive and KB-V1 MDR tox 5.17µM.
Screening O=C(NCCc1nnc2n1CCN(Cc1ccc(F)c(F)c1)CC2)c1ccoc1 returned DT40 TDP1 CPT inactive and TDP1 cell noCPT inactive.
For C[C@@H](c1ccccc1)N1C[C@@H](COCc2ccccc2)Oc2cc(N3CC[C@H](O)C3)ccc2S1(=O)=O the results were HT1080-NT tox inconclusive, DT40 TDP1 CPT inconclusive, HT1080 IDH1KD tx inconclusive, TDP1 cell noCPT 18µM, KB-3-1 cytotox inactive and KB-V1 MDR tox inconclusive.
`COc1ccc(OCC(=O)N(Cc2sccc2C)C2CCS(=O)(=O)C2)cc1` (configuration not stated) gave HT1080-NT tox inactive, DT40 TDP1 CPT inactive, HT1080 IDH1KD tx inactive, TDP1 cell noCPT inactive, KB-3-1 cytotox inactive and KB-V1 MDR tox inactive.
CCC1Nc2ncnc(N3CCCCC3)c2N(Cc2ccc(Cl)cc2)C1=O (configuration not stated) was read as HT1080-NT tox inactive, DT40 TDP1 CPT inconclusive, HT1080 IDH1KD tx inactive, TDP1 cell noCPT inconclusive, KB-3-1 cytotox inactive and KB-V1 MDR tox inactive.
CC(O)(c1ccc(F)c(F)c1)c1nc(-c2csc3ccccc23)cs1 (configuration not stated) was read as HT1080-NT tox inconclusive, DT40 TDP1 CPT inconclusive, HT1080 IDH1KD tx inconclusive, TDP1 cell noCPT inconclusive, KB-3-1 cytotox inactive and KB-V1 MDR tox inactive.
COc1ccccc1N1CCN(C(=O)c2nn(C)c3c2CS(=O)(=O)c2ccccc2-3)CC1 was read as HT1080-NT tox inactive, DT40 TDP1 CPT inconclusive, HT1080 IDH1KD tx inactive, TDP1 cell noCPT inconclusive, KB-3-1 cytotox inactive and KB-V1 MDR tox inconclusive.
COc1ccc(N2CCN(C(=O)c3cc4c(s3)-c3ccccc3OC4)CC2)cc1 was read as HT1080-NT tox inactive, DT40 TDP1 CPT inactive, HT1080 IDH1KD tx inactive, TDP1 cell noCPT inactive, KB-3-1 cytotox inactive and KB-V1 MDR tox inconclusive.
`COc1ccc2c(c1OC)C(=O)OC2c1ccc(O)cc1` (configuration not stated) gave DT40 TDP1 CPT 17.8µM, TDP1 cell noCPT 12.6µM, KB-3-1 cytotox inactive and KB-V1 MDR tox inactive.
Screening COc1cccc(Nc2nc(C(N)C(C)C)cs2)n1 (configuration not stated) returned HT1080-NT tox inconclusive, DT40 TDP1 CPT 16µM, HT1080 IDH1KD tx inactive, TDP1 cell noCPT 23µM, KB-3-1 cytotox inconclusive and KB-V1 MDR tox inactive.
Cc1cc(=O)c2ccccc2n1CC(=O)NCc1ccccc1 was read as HT1080-NT tox inactive, DT40 TDP1 CPT 18µM, HT1080 IDH1KD tx inactive, TDP1 cell noCPT inconclusive, KB-3-1 cytotox inactive and KB-V1 MDR tox 4.6µM.
`CC(C)CN1C(=O)CN(S(C)(=O)=O)CC1(C)C(=O)Nc1ccc2c(c1)OCCO2` (configuration not stated) gave HT1080-NT tox inactive, DT40 TDP1 CPT inactive, HT1080 IDH1KD tx inactive, TDP1 cell noCPT inactive, KB-3-1 cytotox inactive and KB-V1 MDR tox inactive.
`COc1cc(S(=O)(=O)NCC2(N3CCCCC3)CCCCC2)ccc1NC(C)=O` gave HT1080-NT tox inactive, DT40 TDP1 CPT inactive, HT1080 IDH1KD tx inactive, TDP1 cell noCPT inactive, KB-3-1 cytotox inactive and KB-V1 MDR tox inactive.
